Rows were chosen to be rich in hits. Some 9.4% of all compounds tested hit in one or more screens of this group.
HTT cytoprotect: cytoprotection in Huntington HTT-Q103 PC12 cell model. PC12 HTT-Q103 induced, cytoprotection, ATP luminescence, 40 h. Potency, µM (titrated, usually from 56.4 µM), without a hit: cytoprotection (ATP increase), hits mostly activators. 230,000 compounds, 0.14% hits. AID 1471; note: potency is the fitted concentration of half-maximal effect; % of control where 0% means no effect; nearly all actives have a fitted effect of over 45% in size
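PC12 cells stably carrying ecdysone-inducible Htt exon 1 (Q103)–GFP were induced with 100 nM tebufenozide (final) alongside library compounds in a dose series. Cytoprotection was scored as retained ATP by ATPlite luminescence.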
HPGD inh: HPGD (human) dehydrogenase inhibition. P15428. purified HPGD, NADH fluorescence kinetic, PGE2 substrate. Potency, µM, inactives show top-dose activity change, negative = inhibition, most hits filed as inhibitors. 150,000 compounds, 4.3% hits. AID 894; active = well fitted inhibition curve with a large enough effect, not every such curve was filed as active; inconclusive = small, poorly fitted or top-dose-only effect, or another doubt; inactive = no such curve, though single readings can be large or run the other way; note: potency is the fitted concentration of half-maximal effect; % is set by controls: 0 for no effect and ±100 for the full control effect
Target sequence (P15428 whole entry, looked up): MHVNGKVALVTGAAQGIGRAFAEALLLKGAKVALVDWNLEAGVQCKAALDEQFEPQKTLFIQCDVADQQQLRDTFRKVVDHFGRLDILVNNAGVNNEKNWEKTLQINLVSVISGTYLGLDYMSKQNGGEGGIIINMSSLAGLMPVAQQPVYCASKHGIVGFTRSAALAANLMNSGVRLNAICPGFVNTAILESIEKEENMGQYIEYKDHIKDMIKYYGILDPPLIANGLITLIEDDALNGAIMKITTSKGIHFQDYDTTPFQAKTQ
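20 nM HPGD preincubated 15 min at room temperature with compound in 50 mM Tris-HCl pH 8, 0.01% Tween 20. Started with 1 mM NAD+ and 30 uM prostaglandin E2; NADH fluorescence (360/450 nm) read 5 times over 30-s intervals, last minus first.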
HTT aggregate: inhibitors of mutant huntingtin aggregate formation in PC12 cells; PC12 HttQ103-GFP aggregates, Acumen cytometry, 40 h; Potency, µM (highest dose often 46.1 µM), without a hit: at the highest dose activity change, negative = inhibition, usual class: inhibitors; 220,000 compounds, 1.1% hits; AID 1688; note: potency is the fitted concentration of half-maximal effect; % is set by controls: 0 for no effect and ±100 for the full control effect; nearly all actives have a fitted effect of over 60% in size
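Steps: seed 1500 PC12 HTTQ103-GFP cells/well; add tebufenozide, 100 nM final; add compound titration; add ATPLite reagent; quantify GFP aggregates by laser scanning cytometry.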
ALDH1A1 inh: inhibitors of human aldehyde dehydrogenase 1A1 | P00352 | Purified ALDH1A1, NADH fluorescence, propionaldehyde substrate | Potency, µM (titrated, usually from 75.3 µM), inactives show at the top dose activity, negative = inhibition, hits mostly inhibitors | 220,000 compounds, 7.3% hits | AID 1030; active = well fitted inhibition curve with a large enough effect, not every such curve was filed as active; inconclusive = small, poorly fitted or top-dose-only effect, or another doubt; inactive = no such curve, though single readings can be large or run the other way;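 note: potency is the fitted concentration of half-maximal effect; plate controls were no enzyme wells and a reference inhibitor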
Target sequence (P00352 whole entry, looked up): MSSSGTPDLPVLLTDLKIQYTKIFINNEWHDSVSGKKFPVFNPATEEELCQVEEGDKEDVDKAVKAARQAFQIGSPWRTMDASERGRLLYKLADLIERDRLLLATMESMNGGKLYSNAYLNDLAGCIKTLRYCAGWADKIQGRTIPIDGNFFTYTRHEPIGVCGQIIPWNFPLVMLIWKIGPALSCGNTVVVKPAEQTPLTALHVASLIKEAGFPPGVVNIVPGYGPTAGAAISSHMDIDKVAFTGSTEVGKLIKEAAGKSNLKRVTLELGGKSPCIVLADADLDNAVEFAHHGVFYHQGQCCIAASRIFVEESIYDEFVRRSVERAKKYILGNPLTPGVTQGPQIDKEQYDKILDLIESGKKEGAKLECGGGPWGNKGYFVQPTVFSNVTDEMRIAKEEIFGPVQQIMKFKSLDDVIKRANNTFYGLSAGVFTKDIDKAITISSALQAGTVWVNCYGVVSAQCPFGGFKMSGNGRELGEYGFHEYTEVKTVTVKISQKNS
IMPase inh: membrane-permeable compound that blocks inositol monophosphatase. CHO-M1 cells, IP1 accumulation, HTRF TR-FRET ratio. inhibition (IP1 accumulation), % at 46.1 µM. 120,000 tested, under 10 active. AID 901; active = well fitted curve in the direction sought with a large enough effect in the signal ratio, not every such curve was filed as active; inconclusive = small, poorly fitted or top-dose-only effect, or a change in a side signal; inactive = no such curve, though single readings can be large or run the other way; the % refers to the signal ratio;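 note: cells stimulated with carbachol in lithium chloride buffer; plate controls were DMSO basal wells for no effect and reference inhibitor wells for full effect; higher means more IMPase inhibition seen as more IP1 and lower FRET ratio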
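Elevated IP1 in lysates lowers TR-FRET signal (665/620 ratio and 620 channel reported). Cells were CHO-M1, given carbachol (50 uM as added) plus 50mM LiCl, pH 7.4, 30 min, 37C; compounds titrated up to 46 uM; AC50 by Hill equation.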
IMPase Li cell: IMPase inhibition in cells with lithium potentiation; CHO-M1 cells, IP1 TR-FRET (IP-One), carbachol + lithium; Potency, µM (series often up to 59.4 µM), for inactives: top-dose activity, negative = IMPase inhibition, hits mostly inhibitors; 210,000 compounds, 0.35% hits;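 note: IP1 builds up when IMPase is blocked and the TR-FRET signal falls; potency is the fitted concentration of half-maximal effect; plate controls were basal vehicle for no effect and high inhibitor control for full effect; nearly all actives have a fitted effect of over 50% in size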
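CHO cells stably expressing M1 receptor (2000/well) were cultured 16–30 h, then exposed to compounds with a small lithium addition for 30 min at 37C. IP1 was measured by TR-FRET competition; AC50 from Hill fits.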
Active calls of the source: *; ? = inconclusive; . = no result given; [ ] = remark or other dose. Unless noted, calls come from the whole dose curve; as a rule, active = well fitted curve in the direction sought with a large enough effect; inconclusive = small, poorly fitted or top-dose-only effect, or another doubt; inactive = no such curve, though single readings can be large; an effect the other way counts as inactive or inconclusive.

SMILES	HTT cytoprotect	HPGD inh	HTT aggregate	ALDH1A1 inh	IMPase inh	IMPase Li cell
CN1CCN([C@@H](c2ccccc2)c2ccc(Cl)cc2)CC1	?	-2.5%	12.6%[20.6 µM]	4.6%[20.9 µM]	10.8[20.6 µM]	8.7%
CN(C)c1ccc(/C=N/NC(=O)c2sccc2-n2cccc2)cc1	-33.4%	.	30.9%	20µM*	.	-4.6%
O=C(O)/C=C/c1cccc(B(O)O)c1	-15.3%	-11.5%	.	6.3%	.	-8.6%
NC[C@@H]1O[C@H](O[C@H]2[C@H](O)[C@H](O[C@@H]3O[C@H](CO)[C@@H](O)[C@H](N)[C@@H]3O)[C@@H](N)C[C@H]2N)[C@@H](O)[C@H](O)[C@@H]1O	7.4%[40.3 µM]	3.2%	-3.8%[20.6 µM]	13.2%[20.9 µM]	2.5[20.6 µM]	-2.1%
COc1ccc(-n2nnnc2Sc2ccc(S(=O)(=O)N3CCOCC3)cn2)cc1	-8.3%[10 µM]	7.08µM*	-9.1%	2.82µM*	-9.4	14.8%[38.3 µM]
CC(C)NC(=O)N1CCC2(CC1)CCN(C(=O)c1ccco1)CC2	17.6%	-0.2%	.	?	.	2.9%
Cc1ccc(-c2cc(C(=O)Oc3ccccc3)c3cc(C)ccc3n2)cc1	.	.	.	.	12.0	.
Cc1ccc(-n2nnc3c(SCC(=O)NCC4CCCO4)ncnc32)cc1 (centres undefined)	2.3%[10 µM]	1.26µM*	?	1.2%	6.0	15.6%[38.3 µM]
COCC(=O)N(Cc1cc2ccc(C)cc2[nH]c1=O)c1ccc(OC)cc1	2.5%	-7.7%	-11.9%	-11.4%	-1.4	3.5%[38.3 µM]
CCOc1ccc(NC(=O)CN2CCN(CC(=O)Nc3cccc(F)c3)CC2)cc1	7.8%	7.5%	2.1%	17.8µM*	-5.1	25.3%[38.3 µM]
CCN1CCN(c2c(Cl)cccc2NC(=O)c2ccc([N+](=O)[O-])cc2)CC1	?	.	29.1%	11.7%	.	5.6%
N#Cc1ccc(/C=C/C(=O)c2ccccc2)cc1	-4.4%[10 µM]	.	-8.1%[9.22 µM]	8.91µM*	.	.
Cc1ccc(CNC(=O)C2CCN(S(=O)(=O)c3cccs3)CC2)o1	11.4%[10 µM]	-24.6%	?	14.1µM*	-6.7	2.0%
Cc1cccc(-n2c(=S)[nH]c3c(oc4ccccc43)c2=O)c1	.	-11.3%	5.9%	?	.	8.91µM*
CCCn1c(C)nc2c(N(CCOC)CCOC)nc(C)nc21	-5.8%	0.6%	.	7.0%	.	-11.7%
COc1ccc(-c2nc3cnc(Oc4ccccc4)nc3n(CCC#N)c2=O)cc1	-34.8%	.	.	10.0%	.	10µM*
COC(=O)[C@@]1(Cc2ccc(OC)cc2)[C@H]2c3cc(C(=O)N4CCCC4)n(CCc4ccc(O)c(O)c4)c3C[C@H]2CN1C(=O)c1ccccc1	11.2µM*	-17.0%	.	-6.1%	.	-6.4%
CCn1cc(Br)c(C(=O)NN)n1	-22.2%	-12.2%	14.8%	25.1µM*	-1.6	-6.8%[38.3 µM]
O=C(CSCc1c(F)cccc1Cl)NCc1ccco1	4.5%[10 µM]	14.1µM*	-2.1%	?	6.4	7.6%
O=C1[C@H]2[C@H]3[C@H](O)[C@H](O)C/C(=N/OCc4ccccc4)[C@@H]3CC[C@@H]2C(=O)N1Cc1ccc2c(c1)OCO2	5.5%[10 µM]	.	.	-5.6%[13.5 µM]	.	.
Brc1ccc(-c2cn3cc(Cc4ccccc4)sc3n2)cc1	.	.	.	.	-4.7	.
CCC(C)/C(C)=N/NC(=O)c1ccc(CSc2nc3ccccc3s2)cc1 (centres undefined)	.	20µM*	-10.2%	20µM*	.	-0.4%
O=c1c2cccnc2[nH]c(=S)n1Cc1ccccc1	-2.4%[10 µM]	-12.2%	-2.5%	6.1%	5.1	10µM*
O=C1[C@@H]2[C@H]3[C@H](O)[C@H](O)C/C(=N/OCc4ccccc4)[C@H]3CC[C@H]2C(=O)N1c1ccc(F)cc1F	?	.	.	11.4%[13.5 µM]	.	.
COc1ccc(CC(=O)N2CCCC(C)C2)cc1 (centres undefined)	13.2%	28.2µM*	8.5%	-9.4%	-0.2	2.7%[38.3 µM]
SMILES	HTT cytoprotect	HPGD inh	HTT aggregate	ALDH1A1 inh	IMPase inh	IMPase Li cell
O=C1c2ccncc2C(=O)N1Cc1cccc(Cl)c1	-17.6%	17.8µM*	8.7%	0.9%	2.1	-2.2%[38.3 µM]
COc1ccccc1NC(=O)C/C(C)=N/NC(=O)COc1c(Br)cc(Br)cc1OC	-34.0%	.	?	7.94µM*	.	1.6%
CN(C)c1ncnc2ccc(-c3ccccc3C#N)cc12	6.3%	?	.	?	.	?
O=C1/C(=C\c2ccccn2)SC(=S)N1Nc1ncc(C(F)(F)F)cc1Cl	16.9%	31.6µM*	-8.3%	?	-17.9	7.6%[38.3 µM]
CSc1nc(N)nc(SCC(=O)C23CC4CC(CC(C4)C2)C3)c1C#N	-6.1%[10 µM]	-18.3%	?	25.1µM*	.	11.9%
Cn1cc(/C=N/Nc2ccccc2)c2ccccc21	-46.9%	.	-0.7%	8.91µM*	.	-1.7%
C/C(=N\NC(=S)NC1CCCCC1)c1ccc(O)cc1	-30.0%	.	-18.7%	14.1µM*	.	0.4%
CCCc1cc(=O)oc2cc(C)cc(OC(=O)c3ccco3)c12	-20.8%	2.7%	?	2.24µM*	-8.5	11.7%[38.3 µM]
COC(=O)c1ccccc1NC(=O)CN1CCC(C)CC1	-27.9%	.	-12.1%	?	.	-5.2%
CC(C)(C)c1csc(NC(=O)c2ccc3nccnc3c2)n1	-37.2%	10µM*	-18.6%	?	2.7	12.2%[38.3 µM]
CCOC(=O)CC1=NN(c2ccccc2)C(=O)/C1=C\c1ccc(OC)cc1OC	1.9%[10 µM]	28.2µM*	0.6%	?	.	12.8%
COc1cc(/C=N/n2c(-c3ccccc3)n[nH]c2=S)cc(OC)c1OC	4.1%[10 µM]	.	5.8%[9.22 µM]	.	.	.
CC1=C(C#N)C(=O)NC(=O)/C1=C\c1ccc(-c2ccc(C)cc2[N+](=O)[O-])o1	-15.9%	.	4.2%	12.6µM*	.	5.6%
CC(C)NC(=O)CSCc1c(F)cccc1Cl	7.7%[10 µM]	15.8µM*	0.5%	?	-7.1	7.9%
COc1ccccc1NC(=O)c1c(NC(=O)CCC(=O)O)sc2c1CCCCC2	-0.6%[10 µM]	.	-0.3%[9.22 µM]	22.4µM*	.	.
CC[C@H](C)[C@@H](NC(=O)O[C@H]1C(=O)c2ccc(OC)cc2O[C@@H]1c1ccc2c(c1)OCO2)C(=O)OC	-27.2%	-0.2%	.	1.6%	.	10.2%
COc1ccc(CCNc2c([N+](=O)[O-])c(=O)oc3ccccc23)cc1OC	7.7%	15.8µM*	-0.4%	-0.2%	4.3	-2.6%[38.3 µM]
Nc1nc(SCC(=O)C23CC4CC(CC(C4)C2)C3)n[nH]1	11.8%[10 µM]	-2.6%	0.3%	?	-1.2	-5.3%[38.3 µM]
Cc1csc(NC(=O)c2cc3c(s2)CCC3)n1	-78.7%[10 µM]	7.94µM*	-4.9%	?	5.7	-1.8%[38.3 µM]
O=C(Nc1cccc(S(=O)(=O)N2CCCCC2)c1)c1ccccc1NS(=O)(=O)c1ccc(F)cc1	17.2%[1.9 µM]	?	29.2%	?	-4.8	20.9%
C(CCc1nnc2c(n1)CCCC2)Cc1nnc2c(n1)CCCC2	-2.9%[10 µM]	-2.1%	.	11.8%[13.5 µM]	.	13.6%
COc1cc(/C=N/NC(=O)c2cccnc2)ccc1OS(=O)(=O)c1ccc(C)cc1	28.3%[10 µM]	-19.2%	4.8%	3.55µM*	.	7.9%
CCCNC(=O)OC[C@@H]1O[C@H](CCON=C(C)C)C=C[C@@H]1Oc1ccc(OC)cc1	-1.3%[10 µM]	.	.	15.8%[13.5 µM]	.	.
CC(Cc1n[nH]c(=S)o1)c1ccccc1 (centres undefined)	3.2%[10 µM]	.	11.7%	17.8µM*	.	5.9%
